NPC1 promoter act = qHTS Assay for NPC1 Promoter Activators; Huh7 NPC1 promoter luciferase reporter, 24 h; Potency, µM (titrated, usually from 9.22 µM), without a hit: at the top dose activation, most hits filed as activators; hit rate 2.4% among 320,000; AID 485313, 2010; note: % of control where 0% means no effect; nearly all actives have a fitted effect of over 60% in size
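Stably transfected Huh7 (NPC1 promoter→luciferase), 1500 cells/well in Opti-MEM + 10% FBS, 2 h settle, then compound 24 h at 37 °C. Luminescence after 10 min with Amplite reagent.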
KinaseGlo FLuc = Counterscreen for Luciferase (Kinase-Glo TM) Inhibition; Kinase-Glo luciferase, ATP luminescence, 8 min; Luciferin 4-monooxygenase (Photuris pensylvanica), Q27757; Potency, µM (titrated, usually from 38.3 µM), without a hit: at the top dose activity change, negative = inhibition, most hits filed as inhibitors; hit rate 0.28% among 200,000; note: % is set by controls: 0 for no effect and ±100 for the full control effect; nearly all actives have a fitted effect of over 60% in size
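Kinase-Glo luciferase light output from ATP and luciferin was measured with 10 uM ATP, within the enzyme's linear range. Buffer: 50 mM imidazole pH 7.2, 50 mM KCl, 7 mM MgCl2, 0.01% Tween 20, 0.05% BSA; luminescence read after 8 min at ambient temperature.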
ELG1 genotox = qHTS screen for small molecules that induce genotoxicity in human embryonic kidney (HEK293T) cells expressing luciferase-tagged ELG1; HEK293T ELG1-luciferase reporter, luminescence, 16 h; Potency, µM (top dose mostly 46 µM), inactives show top-dose activity change, positive = activation, actives largely listed as activators; hit rate 1.3% among 330,000; AID 504466, 2011; note: % of control where 0% means no effect; nearly all actives have a fitted effect of over 60% in size
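Screening used a luciferase reporter fused to human ELG1 in HEK293T cells. Luminescence was read on a CCD plate imager after 16 hr exposure and 30 min ONE-Glo incubation.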
SMN2 splice up = qHTS Assay for Enhancers of SMN2 Splice Variant Expression. HEK293 SMN2-luciferase splicing reporter, luminescence, 30-36 h. Potency, µM (doses to about 46.1 µM), without a hit: at the top dose activity change, positive = activation, actives largely listed as activators. hit rate 2.8% among 210,000. AID 1458, 2008; note: % of control where 0% means no effect; nearly all actives have a fitted effect of over 55% in size
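HEK293 cells carry an SMN2 minigene-luciferase reporter in which exon 7 inclusion puts luciferase in frame. Cells were seeded at 2000 cells/well, attached for 10-12 hours, then exposed to compounds for 30-36 hours at 37C before ONE-Glo luminescence.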
FLuc counter = qHTS profiling assay for firefly luciferase inhibitor/activator using purifed enzyme and Km concentrations of substrates (counterscreen for miR-21 project); hit rate 6.9% among 360,000; Potency, µM (top dose mostly 57.5 µM), for inactives: at the highest dose activity change, negative = inhibition, usual class: inhibitors; purified FLuc, Km substrates, luminescence inhibition; Luciferin 4-monooxygenase (Photinus pyralis), P08659; AID 588342, 2011;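 note: plate controls were vehicle for no effect and reference inhibitor for full effect; nearly all actives have a fitted effect of over 55% in size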
Target sequence (P08659 whole entry, looked up): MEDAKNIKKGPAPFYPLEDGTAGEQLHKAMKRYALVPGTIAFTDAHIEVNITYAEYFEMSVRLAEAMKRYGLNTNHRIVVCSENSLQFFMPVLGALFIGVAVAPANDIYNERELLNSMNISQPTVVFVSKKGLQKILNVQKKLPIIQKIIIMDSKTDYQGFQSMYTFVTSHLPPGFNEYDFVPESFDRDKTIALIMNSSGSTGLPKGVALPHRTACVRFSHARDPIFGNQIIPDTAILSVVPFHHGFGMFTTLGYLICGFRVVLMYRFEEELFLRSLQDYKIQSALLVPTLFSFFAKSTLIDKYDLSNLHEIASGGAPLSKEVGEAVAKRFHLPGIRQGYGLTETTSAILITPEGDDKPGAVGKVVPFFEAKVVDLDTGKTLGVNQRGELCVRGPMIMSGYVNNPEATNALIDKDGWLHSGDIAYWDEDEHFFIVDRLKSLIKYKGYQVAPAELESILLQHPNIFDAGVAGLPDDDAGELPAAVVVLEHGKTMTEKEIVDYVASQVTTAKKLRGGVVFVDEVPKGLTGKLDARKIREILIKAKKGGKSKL
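Biochemical qHTS of compounds, final roughly 60 µM downward over six points, against 10 nM purified firefly luciferase using Km concentrations of substrates (10 uM D-luciferin, 10 uM ATP) in Tris acetate pH 7.5 buffer; luminescence output.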
Rab9 promoter act = qHTS Assay for Rab9 Promoter Activators; Huh7 Rab9 promoter-luciferase reporter, luminescence, 24 h; Potency, µM (series often up to 9.22 µM), for inactives: top-dose activation, negative = inhibition, most hits filed as activators; hit rate 2.8% among 320,000; AID 485297, 2010; note: % of control where 0% means no effect; nearly all actives have a fitted effect of over 60% in size
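Steps: seed 1500 Huh7 Rab9-luc cells per well, rest 2 h at 37 °C; add compound in DMSO; incubate 24 h; add luciferase reagent, 10 min ambient; read luminescence.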
Numbers without * were called inactive. Only some compounds are listed: those with a hit (about 7.5% of all), similar ones and a draw of the others. Calls come from the whole dose curve; as a rule, active = well fitted curve in the direction sought with a large enough effect; inconclusive = small, poorly fitted or top-dose-only effect, or another doubt; inactive = no such curve, though single readings can be large; an effect the other way counts as inactive or inconclusive. Potency is the fitted concentration of half-maximal effect.

Results for Cc1n[nH]c(C)c1S(=O)(=O)N(CC(=O)NC1CCCC1)c1ccc(C(C)C)cc1 ?
NPC1 promoter act: -3.1%; KinaseGlo FLuc: 1.7%; ELG1 genotox: -7.6%; SMN2 splice up: -9.2%; FLuc counter: 6.8%; Rab9 promoter act: 0.8%

How did COc1cc(/C=C/c2nc3ccccc3c(=O)[nH]2)cc(Cl)c1O do in these assays?
NPC1 promoter act: 14.6%; ELG1 genotox: 2.4%; FLuc counter: -7.4%; Rab9 promoter act: 0.3%

How did CC(=O)Nc1ccc(Nc2cc(C)nc3c(-c4ccc(Cl)cc4)cnn23)cc1 do in these assays?
NPC1 promoter act: 2.24µM*; KinaseGlo FLuc: 1.9%; ELG1 genotox: 6.2%; SMN2 splice up: inconclusive; FLuc counter: -17.4%; Rab9 promoter act: 2.51µM*

How did NS(=O)(=O)c1ccc(Nc2nc(-c3ccc(O)cc3)cs2)cc1 do in these assays?
NPC1 promoter act: -1.3%; KinaseGlo FLuc: -2.3%; ELG1 genotox: 1.3%; SMN2 splice up: inconclusive; FLuc counter: -4.6%; Rab9 promoter act: -1.7%

What do the screens show for `COc1ccc(C(=O)O/N=C(\N)c2ccccc2Cl)cc1OC`?
NPC1 promoter act: -1.0%; ELG1 genotox: inconclusive; FLuc counter: inconclusive; Rab9 promoter act: -1.6%

Results for CCCCC/C=C\C\C=C/C=C/C=C/[C@@H](SC[C@H](NC(=O)CC[C@H](N)C(=O)O)C(=O)NCC(=O)O)[C@@H](O)CCCC(=O)O ?
SMN2 splice up: 11.3%

What do the screens show for `COc1ccccc1NC(=O)Cn1cnc2c(oc3nc4c(cc32)CCCC4)c1=O`?
NPC1 promoter act: -2.6%; ELG1 genotox: -0.5%; FLuc counter: -14.3%; Rab9 promoter act: -0.2%

Results for COc1ccc(/C=C/C(=O)c2ccc(C)c([N+](=O)[O-])c2)cc1O ?
NPC1 promoter act: 0.5%; KinaseGlo FLuc: -0.8%; ELG1 genotox: 9.4%; SMN2 splice up: 2.4%; FLuc counter: 4.78µM*; Rab9 promoter act: -4.2%

Results for CSc1n[nH]c(NCc2ccc(Cl)cc2)n1 ?
NPC1 promoter act: 4.9%; KinaseGlo FLuc: -1.2%; ELG1 genotox: -1.6%; SMN2 splice up: 26.7%; FLuc counter: inconclusive; Rab9 promoter act: -2.5%

Results for Cc1cc2nnn(-c3nnc(-c4ccccc4)c4ccccc34)c2cc1C ?
NPC1 promoter act: 1.8%; KinaseGlo FLuc: 0.3%; ELG1 genotox: -0.7%; SMN2 splice up: -19.5%; FLuc counter: -0.6%; Rab9 promoter act: 1.8%

What do the screens show for `O=S(=O)(Nc1cccc(-c2ccc(N3CCCCC3)nn2)c1)c1ccc(F)cc1F`?
FLuc counter: 1.9µM*

Results for CC(C)(C)c1ccc(COC(=O)CN2C(=O)NC3(CCCC3)C2=O)cc1 ?
NPC1 promoter act: 8.6%; ELG1 genotox: -2.8%; FLuc counter: 2.3%; Rab9 promoter act: -2.5%

What do the screens show for `COc1ccc(C2Nc3ccccc3C(=O)N2c2ccc(C)cc2)cc1Cn1nnc2ccccc21` (stereo not drawn)?
NPC1 promoter act: inconclusive; ELG1 genotox: inconclusive; FLuc counter: -9.9%; Rab9 promoter act: inconclusive

How did CCOC(=O)c1cc2c(=O)c3ccccc3oc2nc1C do in these assays?
NPC1 promoter act: 22.2%; ELG1 genotox: 9.2µM*; FLuc counter: 6.01µM*; Rab9 promoter act: inconclusive

Results for Cc1ccc(-c2noc(CCC(=O)Nc3ccc4c(c3)OCO4)n2)cc1 ?
NPC1 promoter act: -4.0%; KinaseGlo FLuc: 1.1%; ELG1 genotox: 1.9%; SMN2 splice up: 1.4%; FLuc counter: 3.3%; Rab9 promoter act: -1.3%

What do the screens show for `Cc1ccc(C2=N/C(=C\c3cccs3)C(=O)N2Nc2ccccc2)cc1`?
NPC1 promoter act: -0.2%; KinaseGlo FLuc: 0.8%; ELG1 genotox: -2.0%; SMN2 splice up: -1.4%; FLuc counter: -19.8%; Rab9 promoter act: 14.9%

Results for CCOC(=O)Cc1csc(NC(=O)c2csc3c2CCCC3)n1 ?
NPC1 promoter act: -2.0%; KinaseGlo FLuc: -4.0%; ELG1 genotox: -4.7%; SMN2 splice up: -35.5%; FLuc counter: 4.78µM*; Rab9 promoter act: -6.1%

What do the screens show for `CN(CC(=O)NCCc1ccccc1)Cc1ccco1`?
NPC1 promoter act: inconclusive; ELG1 genotox: 20.6µM*; FLuc counter: inconclusive; Rab9 promoter act: 26.4%

How did COCCN1CCN(C(=O)c2cc(COc3ccc(Cl)cc3OC)on2)CC1 do in these assays?
NPC1 promoter act: inconclusive; ELG1 genotox: 20.6µM*; FLuc counter: 10.7µM*; Rab9 promoter act: 3.16µM*

How did COC(=O)N1CCC2(CCCN(C(c3ccccc3)c3ccccc3)C2)CC1 do in these assays?
KinaseGlo FLuc: -2.4%; SMN2 splice up: -19.8%

How did COc1ccc(O)c(/C=N/Nc2nc3ccccc3[nH]2)c1 do in these assays?
NPC1 promoter act: 5.0%; KinaseGlo FLuc: -4.6%; ELG1 genotox: inconclusive; SMN2 splice up: inconclusive; FLuc counter: 6.75µM*; Rab9 promoter act: inconclusive

How did O=c1[nH]c(/C=C/c2ccc(Br)cc2)nc2ccccc12 do in these assays?
NPC1 promoter act: 0.316µM*; ELG1 genotox: inconclusive; FLuc counter: 0.169µM*; Rab9 promoter act: 0.398µM*

What do the screens show for `COC(=O)CCCC(=O)NC(C)c1cnn(-c2ccccc2C)c1C` (stereo not drawn)?
NPC1 promoter act: -1.5%; KinaseGlo FLuc: -1.3%; ELG1 genotox: 1.1%; FLuc counter: 2.7%; Rab9 promoter act: -4.1%

How did O=C(Cn1nc2ccccc2n1)N/N=C/c1ccc(F)cc1 do in these assays?
NPC1 promoter act: 20.6%; ELG1 genotox: 1.2%; FLuc counter: 6.2%; Rab9 promoter act: 15.8%

How did Cc1cc2nc(-c3ccc(SCc4ccc(C(=O)O)cc4)nc3)[nH]c2cc1C do in these assays?
NPC1 promoter act: inconclusive; KinaseGlo FLuc: -5.0%; ELG1 genotox: inconclusive; FLuc counter: 4.26µM*; Rab9 promoter act: inconclusive

How did CC(=O)NCCC(=O)N1CCCC(CNC(=O)c2ccc(-c3ccccc3)cc2)C1 (stereo not drawn) do in these assays?
NPC1 promoter act: -3.6%; KinaseGlo FLuc: -2.9%; ELG1 genotox: 8.5%; SMN2 splice up: -3.1%; FLuc counter: 15.1µM*; Rab9 promoter act: 10.6%

How did CC(C)(C)c1ccc(OCCC(=O)OCC(=O)NCc2ccccc2)cc1 do in these assays?
NPC1 promoter act: 0.1%; ELG1 genotox: 5.6%; FLuc counter: 19µM*; Rab9 promoter act: -5.5%

What do the screens show for `CC1CCN(c2csc3ccc(F)cc3c2=O)CC1`?
FLuc counter: 6.01µM*

What do the screens show for `O=C1C=CC(=O)C2=C1C1c3ccccc3C2c2ccccc21`?
KinaseGlo FLuc: -3.5%; SMN2 splice up: -1.2%

Compound activity (PubChem BioAssay)
